# In the library only some 0.92% were active in any assay of this set; here they are far more common.
# MEP2-GFP yeast – modulators of MEP2-GFP levels in yeast, primary screen, S. cerevisiae, multiplex flow cytometry, MLPCN library; S. cerevisiae MEP2-GFP strain, 3 h; 100% = DMSO control level; GFP response vs DMSO, % at 10 µM; 0.51% of 330,000 active;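 active = GFP response versus DMSO above a set limit, roughly screen mean plus 3 SD, cut at about 180% in these data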;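 also: median GFP fluorescence of the barcode-gated MEP2-GFP cells per well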
# RPL19A TOR yeast – RPL19A-GFP expression modulators in yeast, primary screen, cell-based, S. cerevisiae, multiplex flow cytometry, MLPCN. S. cerevisiae RPL19A-GFP strain, 3 h; active compounds read low. percent response vs DMSO, % at 10 µM. 0.3% of 330,000 active. AID 2025, 2009;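 active = percent response vs DMSO below 50%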;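 also: median channel GFP fluorescence of the barcoded RPL19A-GFP strain; ratio of sample median GFP to plate DMSO average so 100% = DMSO; lower means less RPL19A-GFP as with rapamycin TOR inhibition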
# LAP4-GFP MLPCN – modulators of LAP4-GFP expression in yeast, primary screen, S. cerevisiae, multiplex flow cytometry, MLPCN library; 3 h; median GFP as percent of DMSO wells; GFP response vs DMSO, % at 10 µM; 0.34% of 320,000 active;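 active = GFP response vs DMSO above a set limit, about the screen mean plus 3 SD, cut at about 150% in these data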
# CIT2 TOR yeast – modulators of CIT2-GFP expression in yeast, primary screen, S. cerevisiae, GFP fusion, multiplex flow cytometry, MLPCN library; 0.065% of 320,000 active; S. cerevisiae CIT2-GFP strain, 3 h; 100 means same as DMSO wells; GFP response vs DMSO, % at 10 µM;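 active = GFP response relative to DMSO above a set limit, near the screen mean plus 3 SD, cut at about 150% in these data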;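 also: ratio of well median GFP fluorescence to mean of DMSO wells on the plate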
# AGP1-GFP MLPCN – modulators of AGP1-GFP expression in yeast TOR pathway, primary screen, cell-based, multiplex flow cytometry, S. cerevisiae, MLPCN library; AID 2066, 2009; 3 h; GFP as percent of DMSO wells; GFP response vs DMSO, % at 10 µM; 0.02% of 320,000 active;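 active = GFP response relative to DMSO above a set limit, near screen average plus 3 SD, cut at about 150% in these data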;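 also: median GFP channel fluorescence of the gated AGP1 strain per well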
# LAP4 cherry2 – LAP4-GFP expression modulators in yeast, confirmation, cell-based, second cherry pick, flow cytometry; GFP response vs DMSO, % at 10 µM; S. cerevisiae LAP4-GFP strain, 3 h; shares compounds with LAP4-GFP MLPCN; AID 2621, 2010; 20% of 590 active;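 active = GFP signal as percent of the solvent control above about 150%, meaning raised reporter expression, limit read from the data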;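 also: ratio of well median GFP fluorescence to plate DMSO mean so 100% = DMSO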
# MEP2 cherry2 – modulators of MEP2-GFP levels in yeast, confirmation, S. cerevisiae, flow cytometry GFP, second cherry picks | shares compounds with LAP4-GFP MLPCN | S. cerevisiae MEP2-GFP strain, 3 h | GFP response vs DMSO, % at 10 µM | 10% of 590 active | AID 2622, 2010;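 active = GFP signal above 150% of the solvent control wells, that is a rise of more than half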;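 also: median channel GFP fluorescence of all gated yeast cells per well; ratio of median GFP to plate DMSO average so 100% = DMSO level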
# RPL19A GFP CP2 – RPL19A-GFP modulators in TOR pathway yeast, confirmation, cell-based, S. cerevisiae, flow cytometry, second cherry pick. shares compounds with LAP4-GFP MLPCN. S. cerevisiae RPL19A-GFP strain, 3 h; active compounds read low; 100% means same as DMSO wells. GFP response vs DMSO, % at 10 µM. 3% of 590 active. AID 2623, 2010;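 active = under 65% GFP response relative to DMSO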;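 also: median GFP channel fluorescence per well over the all cells gate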
# CIT2 GFP CP2 – modulators of CIT2-GFP expression in yeast, confirmation, flow cytometry, second cherry pick, single plex | shares compounds with LAP4-GFP MLPCN | S. cerevisiae CIT2-GFP strain, 3 h; DMSO control wells read 100% | GFP response vs DMSO, % at 10 µM | 8% of 590 active | AID 2624, 2010;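 active = GFP response vs DMSO above about 150%, limit read from the data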;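 also: median green fluorescence per well over all gated yeast cells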
# AGP1-GFP pick2 – AGP1-GFP expression modulators, hit retest, confirmation, cell-based, flow cytometry, S. cerevisiae, cherry pick set 2; shares compounds with LAP4-GFP MLPCN; S. cerevisiae AGP1-GFP strain, 3 h; percent response vs DMSO, % at 10 µM; 590 tested, under 10 active;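 active = over 150 percent of DMSO response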;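 also: median GFP channel fluorescence over all cells without mother daughter split; sample median GFP divided by mean DMSO control so 100% equals DMSO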
# s288c autofluor – compound autofluorescence in yeast s288c, dose response, artefact control for yeast TOR pathway GFP screen, s288c strain; shares compounds with LAP4-GFP MLPCN; AID 2757, 2010; S. cerevisiae s288c, 520 nm autofluorescence, flow cytometry, 3 h; active compounds read high; zero means same as solvent-only cells; 610 tested, under 10 active; fluorescence change (kMESF span) at 33 µM;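 active = fluorescence span over the dose series, or activity score, above about 33, limit read from the data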
# Yeast autofl DR – autofluorescence of compounds in yeast s288c, dose response, artefact control for yeast TOR pathway GFP screen, primary hits, KU SAR, s288c parental. shares compounds with LAP4-GFP MLPCN. S. cerevisiae s288c parental, compound autofluorescence, flow cytometry, 3 h. fluorescence change (span) at 33 µM. 110 tested, under 10 active. AID 488829, 2010;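 active = fluorescence change span, or the activity score built from it, above 25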
# TORC1 bypass gr – wild-type yeast growth inhibition sparing TORC1 bypass cells, mechanism study for yeast TOR pathway GFP screen, BY4741 wild type, TORC1 bypass strain. growth rating (0-3) at 30 µM. 120 tested, under 10 active. S. cerevisiae BY4741 spot growth rating, 48-72 h; active compounds read low. shares compounds with LAP4-GFP MLPCN;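 active = growth rating at most 1 for wild type yeast while the TORC1 bypass strain still grows fully, rated 3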
# * marks the source's active call; other numbers are inactive results; . = not tested or not shown; + = active, no number; [ ] = another dose, or the depositor's remark.
SMILES,MEP2-GFP yeast,RPL19A TOR yeast,LAP4-GFP MLPCN,CIT2 TOR yeast,AGP1-GFP MLPCN,s288c autofluor,others
Cc1nc(N2CCN(c3ccccn3)CC2)c2c(C)c(C(=O)N3CCN(c4cccc(Cl)c4)CC3)sc2n1,104,101,98,98,98,.,
COC(=O)c1cc(C(=O)c2cc(Cl)ccc2O)coc1=N,90,87,88,97,96,.,
Cc1ccc(NN2C(=O)C=C(c3ccc(Cl)cc3)C2=O)cc1,98,54,203*,78,74,1.9,
COc1ccc2nccc(/C=C/c3ccnc4ccc(OC)cc34)c2c1,91,62,137,68,65,.,LAP4 cherry2=111;MEP2 cherry2=111;RPL19A GFP CP2=94;CIT2 GFP CP2=93;AGP1-GFP pick2=92
COc1ccc(C(=O)NC(=S)NNC(=O)c2cnccn2)cc1,111,105,241*,90,87,1,Yeast autofl DR=0.49;TORC1 bypass gr=3
CC1(C)CC(=O)C2=C(C1)OC(N)=C([N+](=O)[O-])C2c1cccs1 (stereo unspecified),110,104,100,104,102,.,
CCN(CC)c1ccc(/C=C2\C(=O)c3ccc(C(=O)O)cc3C2=O)cc1,323*,115,235*,228*,116,8.9,LAP4 cherry2=277*;MEP2 cherry2=391*;RPL19A GFP CP2=121;CIT2 GFP CP2=263*;AGP1-GFP pick2=106
O=C1C=C(c2ccc3ncccc3c2)C[C@@H](c2ccc(Cl)cc2)C1,94,93,151*,77,89,.,LAP4 cherry2=111;MEP2 cherry2=98;RPL19A GFP CP2=93;CIT2 GFP CP2=85;AGP1-GFP pick2=97
Cc1c(Cc2ccccc2)c(NCCN(C)C)n2c(nc3ccccc32)c1C#N,126,109,198*,77,101,2,
COc1ccc(-c2cc3nc4n(c(=O)c3s2)CCC4)cc1,111,65,110,68,65,0.5,LAP4 cherry2=95;MEP2 cherry2=103;RPL19A GFP CP2=64*;CIT2 GFP CP2=85;AGP1-GFP pick2=69
COC(=O)/C=C/c1ccc(OC(=O)OC)c(OC(=O)OC)c1,105,96,104,101,103,.,
Nc1nc(Nc2cccc(F)c2)nc(Nc2cccc(F)c2)c1[N+](=O)[O-],.,.,.,.,.,.,Yeast autofl DR=0;TORC1 bypass gr=3
CNC(=O)N(O)C1N(/N=C/c2ccc(C)cc2)C(=S)SC1(C)C (stereo unspecified),108,108,96,96,96,.,
O=C(CSc1nnnn1Cc1ccccc1)Nc1ccccc1,97,96,113,98,102,.,
O=C(COC(=O)c1ccc2ccccc2c1)Nc1ncc(C(F)(F)F)cc1Cl,100,100,93,93,91,.,
Cc1nc2ccc(NC(=O)c3oc4ccc(F)cc4c3C)cc2s1,+,261,884*,+,266*,0,LAP4 cherry2=96;MEP2 cherry2=105;RPL19A GFP CP2=100;CIT2 GFP CP2=90;AGP1-GFP pick2=94
CCC(C(=O)c1ccccc1)P(=O)(NN)c1ccccc1 (stereo unspecified),108,102,122,111,127,.,
O=C(CN1CCN(C(=O)c2c(F)cccc2F)CC1)Nc1ccccc1C(F)(F)F,100,98,91,93,96,.,
CCc1sc(C(=O)Nc2nc(-c3ccccn3)cs2)cc1C,108,84,191*,118,88,1.4,LAP4 cherry2=212*;MEP2 cherry2=155*;RPL19A GFP CP2=106;CIT2 GFP CP2=114;AGP1-GFP pick2=103
Cc1ccc2c(c1)c1c3n2CCCNC3CCC1 (stereo unspecified),117,100,108,104,104,.,
CN(C)c1ccc(-c2c(-c3ccc4c(c3)OCO4)noc2-c2ccsc2)cn1,88,91,155*,62,71,.,LAP4 cherry2=103;MEP2 cherry2=110;RPL19A GFP CP2=98;CIT2 GFP CP2=106;AGP1-GFP pick2=98
O=C1C=CC(=O)N1N(c1ccccc1)c1ccccc1,84,100,122,74,72,1,
O=c1oc(Cl)c(Cl)c2ccccc12,102,99,191*,78,82,.,LAP4 cherry2=120;MEP2 cherry2=106;RPL19A GFP CP2=103;CIT2 GFP CP2=103;AGP1-GFP pick2=101
O=C(NC(=S)Nc1ccc2oc(=O)ccc2c1)c1cccc(Cl)c1,139,55,87,106,23,0.2,LAP4 cherry2=97;MEP2 cherry2=103;RPL19A GFP CP2=102;CIT2 GFP CP2=101;AGP1-GFP pick2=102
Cc1ccc(N(C(=O)c2ccc(S(=O)(=O)N3CCOCC3)cc2)C2C=CS(=O)(=O)C2)cc1 (stereo unspecified),102,99,102,94,98,.,
SMILES,MEP2-GFP yeast,RPL19A TOR yeast,LAP4-GFP MLPCN,CIT2 TOR yeast,AGP1-GFP MLPCN,s288c autofluor,others
CCC(Oc1ccc(C)c(C)c1)C(=O)N1CCCN(C)CC1 (stereo unspecified),116,106,87,98,102,.,
Cc1ccc(/C=N/Nc2ncc(Cl)cc2Cl)s1,118,81,298*,91,86,0.41,
COc1ccc(NC(=O)CN2CCc3ccccc3C2)c([N+](=O)[O-])c1,106,101,95,99,96,.,
O=C1C=C(c2ccccc2)C(=O)N1Nc1ccccc1,100,48*,118,74,67,-0.1,
COc1ccccc1N1CCN(CC(O)c2c(C)[nH]c3ccccc23)CC1 (stereo unspecified),108,104,100,100,102,.,
CCN(CC(=O)Nc1cc(S(=O)(=O)N2CCOCC2)ccc1Cl)Cc1ccccc1,790*,215,670*,754*,229*,-0.1,LAP4 cherry2=96;MEP2 cherry2=93;RPL19A GFP CP2=99;CIT2 GFP CP2=103;AGP1-GFP pick2=97
O=C(NC(=S)Nc1ccc2oc(=O)ccc2c1)c1cccc(F)c1,105,101,92,108,100,.,
O=C(/C=C/c1ccnc2ccccc12)c1cccs1,100,99,172*,80,112,0,
